# Hits are enriched below; roughly 4.9% of the tested compounds scored in any of these assays.
# Calb FLC: C. albicans growth modulation with fluconazole. hit rate 0.57% among 300,000. AID 1979. C. albicans CaCi-2 (fluconazole-resistant clinical isolate) + fluconazole, Alamar Blue growth, 48 h. growth inhibition, % (test concentration not listed);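 active means growth inhibition above about 58% in most replicates, limit read from the data, passing the limit was not always enough; inconclusive means exactly half the replicates above a set limit; inactive means most replicates below a set limit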;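 further: all wells also contain fluconazole at 8 µg/ml as a sub-toxic cotreatment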
# PP1 inh: counter-screen for PP5 inhibitors: inhibitors of human PP1-alpha. purified PP1alpha, OMFP fluorescence. inhibition, % at 6.7 µM. hit rate 0.9% among 320,000;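 active means inhibition above the mean inhibition of all tested compounds plus 3 SD, computed separately for each screening campaign, cut at about 15% in these data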
# Target sequence (P62136 whole entry, looked up): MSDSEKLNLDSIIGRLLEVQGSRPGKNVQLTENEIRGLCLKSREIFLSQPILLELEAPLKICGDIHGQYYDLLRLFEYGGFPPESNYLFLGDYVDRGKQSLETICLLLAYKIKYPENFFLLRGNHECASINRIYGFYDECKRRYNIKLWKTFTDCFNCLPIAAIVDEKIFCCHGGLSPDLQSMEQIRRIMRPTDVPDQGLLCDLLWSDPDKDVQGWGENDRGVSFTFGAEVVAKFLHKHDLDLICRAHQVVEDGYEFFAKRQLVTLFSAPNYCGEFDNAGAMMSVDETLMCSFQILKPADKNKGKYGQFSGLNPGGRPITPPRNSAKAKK
# Beta cell apopt: blocks beta cell apoptosis; INS-1E cytokine-induced death, ATP luminescence, 48 h; percent of positive-control rescue, neutral wells zero; hit rate 0.8% among 300,000; protection from apoptosis, % (test concentration not listed);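 active means Every replicate reaches about 75%, or at least half do and their mean reaches it too, limit read from the data; inconclusive means At least half of replicates reach the limit but their mean does not; inactive means Under half of replicates reach the limit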;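 further: higher means more ATP so stronger rescue from cytokine killing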
# CSC inhib: blocks cancer stem cells | inhibition, % at 7.5 µM | hit rate 1.1% among 300,000 | cancer stem cell-like cells viability, luminescence; in the data active means inhibition above about 75%; inconclusive means no clear call, values can overlap the other calls; tested in HMLE shEcad cells
# Mdm2 MdmX PPI: human Mdm2/MdmX binding inhibition. O15151+Q00987. SaOS-2 split-luciferase Mdm2/MdmX complementation, luminescence. inhibition, % at 8 µM. hit rate 3% among 330,000. AID 485346;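 active means inhibition of at least 50% at 8 µM in the primary screen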
# PP5 inh: inhibitors of human protein phosphatase 5 (PP5); purified PP5c, OMFP substrate fluorescence; AID 1987; P53041; hit rate 0.18% among 320,000; inhibition, % at 6.7 µM;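 active means inhibition above the campaign's mean inhibition across all tested compounds plus 3 SD, cut at about 9.5% in these data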
# Numbers stand for hits; - = inactive; ? = inconclusive; . = not tested or not shown.
SMILES,Calb FLC,PP1 inh,Beta cell apopt,CSC inhib,Mdm2 MdmX PPI,PP5 inh
COc1ccc(C2=NN(C(=O)CCC(=O)O)C(c3ccc(F)cc3)C2)cc1 (configuration not stated),-,-,-,-,-,-
c1ccc2c(c1)ncn2CCCCOc1ccc2c(c1)CCC2,-,16,91,-,-,-
COc1cccc(-c2nn(-c3ccc(C)cc3)cc2C(=O)N2CCN(C3CCS(=O)(=O)C3)CC2)c1 (configuration not stated),.,-,-,.,-,-
COc1ccc(NC(=O)N2CCCC(c3nc(-c4ccc(C(C)C)cc4)no3)C2)cc1 (configuration not stated),-,-,-,96,-,-
Cc1ccc(NC(=S)c2nc3ccccc3[nH]2)cc1,85.5,-,-,-,-,-
COc1cc(/C=N/Nc2nnc3c(n2)[nH]c2ccccc23)ccc1O,-,-,-,-,.,-
CCN(CC(=O)Nc1ccc(Cl)c(C(F)(F)F)c1)CC(=O)NC1CCS(=O)(=O)C1 (configuration not stated),-,-,-,-,-,-
Cc1cccc(/C=N/NC(=O)c2ccc(NC(=O)c3ccc(Cl)cc3)cc2)n1,-,15,-,-,-,-
O=C(Nc1ccccc1)C1CCCN1S(=O)(=O)c1ccc(Br)cc1 (configuration not stated),-,-,-,-,-,-
OCC[C@@H]1C[C@@H](O)[C@H](O)[C@@]2(CCc3ccccc3CO2)O1,-,-,-,-,-,-
CCOc1cccc(-c2cc(-c3n[nH]c(=S)n3CC)c3ccccc3n2)c1,69,-,-,-,-,-
CCNC(=O)Nc1cc(S(=O)(=O)Nc2ccc(OC)cc2)ccc1N1CCOCC1,.,-,89,-,-,-
COC(=O)c1c(NC(=O)CN2C(=O)NC3(CCc4ccccc4C3)C2=O)sc2c1CCCCC2 (configuration not stated),-,15.4,-,-,-,-
COc1ccc(-n2c(N)c(C(=O)Nc3c(C)n(C)n(-c4ccccc4)c3=O)c3nc4ccccc4nc32)cc1,-,-,-,-,-,-
O=C(Nc1ccc(Cl)c(S(=O)(=O)N2CCOCC2)c1)C1CCCC1,.,.,-,-,-,.
Cc1cccc(C(=O)Nc2ccc(C(=O)/C=C/c3cccnc3)cc2)c1,-,-,101,-,.,-
COc1ccc(-c2cc3ccccc3oc2=O)cc1NC(=O)c1ccc([N+](=O)[O-])o1,-,-,82,.,-,-
O=C(COc1ccc(-c2ccccc2)cc1)N/N=C/c1cc(O)ccc1Br,-,-,-,89,-,-
CN(C)c1ccc(C(=O)N/N=C/c2ccccn2)cc1,-,-,-,-,-,-
Cc1ccc2c(c1)nnn2C1CCN(S(=O)(=O)c2ccc(C(=O)N3C(C)CCCC3C)cc2)CC1 (configuration not stated),-,-,106,-,-,-
O=C(c1cccc(S(=O)(=O)N2CCCc3ccccc32)c1)N1CCN(c2ccccc2)CC1,.,.,-,-,-,.
CCC(C(=O)Nc1cc(Cl)ccc1OC)c1ccccc1 (configuration not stated),-,-,-,-,-,-
COc1cc(-c2nnc(SCc3cc(=O)oc4cc(O)c(O)cc34)o2)cc(OC)c1OC,104,-,.,-,-,-
Oc1ccc(/C=N/n2c(COc3ccccc3)n[nH]c2=S)cc1O,77,-,-,-,-,-
c1cncc(CNc2nc(-c3cccnc3)nc3ccccc23)c1,-,-,-,-,-,-
SMILES,Calb FLC,PP1 inh,Beta cell apopt,CSC inhib,Mdm2 MdmX PPI,PP5 inh
O=C(Cc1cccs1)NC(c1ccccc1)c1ccccc1,-,-,.,-,-,-
Cc1ccc(NC(=O)C2CCN(S(=O)(=O)c3ccc(N4CCCC4=O)cc3)CC2)cc1Cl,-,-,122,-,-,-
CCC1(C)Cc2ccccc2-c2c1c(=O)n(Cc1ccccc1)c1nnnn21 (configuration not stated),-,-,-,135,-,-
COc1cc(/C=C/c2noc(-c3ccccc3O)n2)ccc1OC(C)=O,-,-,-,103,-,-
CC1Sc2ccc(S(=O)(=O)N3CCC(C(=O)Nc4ccc(Cl)cc4)CC3)cc2NC1=O (configuration not stated),-,-,113,-,-,-
COc1ccc(S(=O)(=O)/N=C2/C=CC(=O)C(C)=C2C)cc1,-,-,-,-,-,-
CCOC(=O)C(=O)NN=C(c1ccccc1)c1ccccc1,-,-,-,-,-,-
O=C(CNC(=O)c1ccc(Cl)c([N+](=O)[O-])c1)OC1CCCCC1=O (configuration not stated),-,-,-,-,-,-
Nc1c(C(=O)N/N=C/c2ccc(Cl)cc2)cnn1-c1ccccc1,-,-,-,-,-,-
CCOC(=O)/C=C/C(=O)Nc1cccc([N+](=O)[O-])c1,-,-,-,108,-,-
O=C1Cc2cc(S(=O)(=O)NCc3ccc(F)cc3)ccc2N1,.,.,-,-,-,.
COc1ccc(CCNCC(O)COc2cccc(Br)c2)cc1 (configuration not stated),-,-,-,-,-,-
COc1ccc(NC(=S)N(CCCN2CCC(C)CC2)Cc2cccs2)cc1Cl,-,-,-,-,-,-
CCc1nc(N2CCCCC2C)c2oc3ccccc3c2n1 (configuration not stated),-,-,-,102,-,-
CN(C(=O)COC(=O)/C=C/c1cccc([N+](=O)[O-])c1)C1CCS(=O)(=O)C1 (configuration not stated),-,-,-,92,-,-
COc1ccccc1/C=C(/CC(=O)NCc1ccccc1)c1nc2ccccc2s1,-,-,-,-,-,-
COc1ccc(NC(=O)CCNC(=O)c2ccccc2Cl)cc1OC,.,-,-,-,-,-
O=Cc1coc2c(ccc3ccccc32)c1=O,-,-,-,-,-,-
Cc1cc(C)c(OCCCCN2CCC(C)CC2)c(Br)c1,-,-,-,82,-,-
N#CC1=C2SC=C(c3ccc(Br)cc3)N2CCCC1=O,-,-,-,86,-,-
O=C(Nc1ccc(Cl)cc1C(=O)N1CCCC1)c1cccc([N+](=O)[O-])c1,-,-,-,-,-,-
O=C(NC(=S)NNC(=O)c1cnccn1)c1ccc(F)cc1,?,-,79,-,-,-
O=C(Nc1cccc(NC(=O)C2C3CC4OC(=O)C2C4C3)c1)c1ccccc1 (configuration not stated),-,-,-,-,-,-
Cc1ccc(-n2nnnc2C(Cl)(Cl)c2nnnn2-c2ccc(C)cc2)cc1,103,-,-,-,-,-
CC1Cc2cc(S(=O)(=O)CCC(=O)NCc3ccco3)ccc2N1C(=O)C1CC1 (configuration not stated),-,-,-,-,-,-
Cc1ccccc1OCC(=O)Nc1cc(S(=O)(=O)N2CCCCC2)ccc1N1CCN(C)CC1,-,-,-,-,-,-

# Source: PubChem
